The full data set covers some 8,800 targets. This sample favours those with a hit. About 0.5% of all pairs of compound and target were hits.
Legend:
Test in all cases: log2 fold change, soluble protein after heating vs DMSO (PISA); higher = thermal stabilisation; K562 lysate, 10 uM; active = over 0.2 and 3.5 SD of the protein, either way, in both replicates (recomputed)
erlotinib = compound: C#Cc1cccc(Nc2ncnc3cc(OCCOC)c(OCCOC)cc23)c1 [erlotinib]
How it was run: (§1)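 Soluble protein was defined as the supernatant remaining after 21,000xg for 90 min, following pooling of heated aliquots and adjustment to 0.5% NP-40 at 4°C. Before that, crude K562 extract at 1 mg/mL protein in PBS pH 7.4 with 1 mM MgCl2 was treated with 10 μM compound for 30 min and heated for 3 min across 48°C-58°C. Quantification used TMTpro 16plex LC-MS/MS with channel sums equalised, and values are log-two fold changes in thermal stability relative to solvent controls from duplicates.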

[1] = compound: C/C(=N\NC(=O)C1=CC(=CC=C1)S(=O)(=O)N2CCOCC2)/C3=C(C=CC(=C3)Cl)O
How it was run: as §1

[2] = compound: C1=CC(=CC=C1C2=NC3=C(N2)C=C(C=C3)C(=O)N)OC4=CC=C(C=C4)Cl
How it was run: as §1

[3] = compound: C1=CC2=C(C=CC(=C2)/C=C\3/C(=O)NC(=NCC4=CC=CS4)S3)N=C1
How it was run: as §1

[4] = compound: C1=CC2=NC=CN=C2C=C1/C=C/3\C(=O)NC(=O)S3
How it was run: as §1

[5] = compound: C1=CC=C(C=C1)C2=NC(=C(N2)C3=CC=NC=C3)C4=CC(=C(C=C4)Cl)O
How it was run: as §1

[6] = compound: C1=CC=C2C(=C1)C3=NNC4=CC=CC(=C43)C2=O
How it was run: as §1

[7] = compound: C1CCN(C1)C(=O)NC2=CC=CC(=C2)NC3=NC=C(C(=N3)NCCC4=CN=CN4)Br
How it was run: as §1

[8] = compound: C1CN(CCC1(CC2=CC=C(C=C2)Cl)N)C3=NC=NC4=C3C=CN4
How it was run: as §1

IRAK-1-4 Inhibitor I = compound: C1COCCN1CCN2C3=CC=CC=C3N=C2NC(=O)C4=CC(=CC=C4)[N+](=O)[O-] [IRAK-1-4 Inhibitor I]
How it was run: as §1

ibrutinib = compound: C=CC(=O)N1CCC[C@@H](n2nc(-c3ccc(Oc4ccccc4)cc3)c3c(N)ncnc32)C1 [ibrutinib]
How it was run: as §1

[9] = compound: CC(=O)c1cnc2ccc(-c3cc(Cl)c(O)c(Cl)c3)nc2c1N[C@H]1CC[C@H](CN(C)C)CC1
How it was run: as §1

ralimetinib = compound: CC(C)(C)Cn1c(N)nc2ccc(-c3[nH]c(C(C)(C)C)nc3-c3ccc(F)cc3)nc21 [ralimetinib]
How it was run: as §1

[10] = compound: CC(C)(O)CC(=O)NCCn1ccc2ncnc(Nc3ccc(Oc4cccc(C(F)(F)F)c4)c(Cl)c3)c21
How it was run: as §1

[11] = compound: CC(C)C1=C2N=C(C=C(N2N=C1)NCC3=CC=CC=C3)NCCCCCCN
How it was run: as §1

[12] = compound: CC1=C(C(CC(=O)N1)C2=CC=C(C=C2)C(F)(F)F)C(=O)NC3=C(C=C4C(=C3)C=NN4)F
How it was run: as §1

[13] = compound: CC1=C(C2=C(C=C1)C(=O)C3=CC=CC=C3N2CCCN)C
How it was run: as §1

[14] = compound: CC1=C(C=C(C=C1)NC(=O)C2=CC(=CC=C2)C(C)(C)C#N)NC3=CC4=C(C=C3)N=CN(C4=O)C
How it was run: as §1

[15] = compound: CC1=C(C=C(C=C1)NC(=O)C2=CC(=CC=C2)N(C)C)NC(=O)C3=CC=C(C=C3)O
How it was run: as §1

[16] = compound: CC1=CC=C(C=C1)SC2=C3C=C(SC3=CN=C2)C(=O)N
How it was run: as §1

Measured: log2 fold change

RBMX (UniProt P38159)
UniProt P38159, sequence (P38159 whole entry, looked up): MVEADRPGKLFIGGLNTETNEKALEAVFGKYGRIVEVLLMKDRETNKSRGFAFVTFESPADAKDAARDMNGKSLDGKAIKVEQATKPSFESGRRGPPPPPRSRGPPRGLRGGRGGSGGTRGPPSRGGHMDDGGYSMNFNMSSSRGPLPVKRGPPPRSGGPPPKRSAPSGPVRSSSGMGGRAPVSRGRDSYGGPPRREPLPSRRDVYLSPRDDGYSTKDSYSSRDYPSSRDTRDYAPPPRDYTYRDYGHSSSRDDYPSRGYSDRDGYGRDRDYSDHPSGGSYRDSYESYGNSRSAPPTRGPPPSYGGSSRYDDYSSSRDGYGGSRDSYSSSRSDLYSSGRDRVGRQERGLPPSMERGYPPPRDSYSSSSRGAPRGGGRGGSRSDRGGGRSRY
inactive: erlotinib 0 | [1] 0.019 | [2] -0.056 | [3] 0.016 | [4] 0.013 | [5] 0.025 | [6] 0.018 | [7] 0.06 | [8] 0.029 | IRAK-1-4 Inhibitor I -0.012 | ibrutinib -0.034 | [9] -0.132 | ralimetinib 0.004 | [10] 0.032 | [11] -0.029 | [12] -0.017 | [13] 0.035 | [14] -0.016 | [15] -0.016 | [16] -0.006

RPN2 (UniProt P04844)
UniProt P04844, sequence (P04844 whole entry, looked up): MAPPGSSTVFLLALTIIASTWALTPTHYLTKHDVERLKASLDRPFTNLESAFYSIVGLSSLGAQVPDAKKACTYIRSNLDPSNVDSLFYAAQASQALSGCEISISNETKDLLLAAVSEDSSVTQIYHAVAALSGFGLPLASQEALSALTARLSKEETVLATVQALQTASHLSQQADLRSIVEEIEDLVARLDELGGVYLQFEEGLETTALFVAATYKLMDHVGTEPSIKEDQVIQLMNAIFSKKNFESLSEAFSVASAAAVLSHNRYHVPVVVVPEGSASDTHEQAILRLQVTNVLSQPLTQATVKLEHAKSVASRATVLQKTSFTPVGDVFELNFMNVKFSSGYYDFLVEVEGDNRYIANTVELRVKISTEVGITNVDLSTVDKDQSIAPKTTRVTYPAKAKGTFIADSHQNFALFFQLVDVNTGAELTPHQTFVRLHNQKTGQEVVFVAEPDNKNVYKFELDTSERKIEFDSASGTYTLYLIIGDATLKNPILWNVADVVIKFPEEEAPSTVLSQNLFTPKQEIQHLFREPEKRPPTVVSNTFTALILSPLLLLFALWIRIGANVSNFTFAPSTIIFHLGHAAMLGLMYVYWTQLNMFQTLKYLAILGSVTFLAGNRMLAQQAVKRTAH
inactive: erlotinib 0 | [1] 0.014 | [2] -0.055 | [3] 0.022 | [4] 0.021 | [5] 0 | [6] -0.049 | [7] -0.007 | [8] 0.006 | IRAK-1-4 Inhibitor I 0.007 | ibrutinib -0.008 | [9] 0.014 | ralimetinib -0.004 | [10] -0.035 | [11] -0.021 | [12] 0.008 | [13] 0.021 | [14] -0.011 | [15] -0.015 | [16] -0.017

RXRB isoform 3 (UniProt P28702)
UniProt P28702, sequence (P28702 whole entry, looked up): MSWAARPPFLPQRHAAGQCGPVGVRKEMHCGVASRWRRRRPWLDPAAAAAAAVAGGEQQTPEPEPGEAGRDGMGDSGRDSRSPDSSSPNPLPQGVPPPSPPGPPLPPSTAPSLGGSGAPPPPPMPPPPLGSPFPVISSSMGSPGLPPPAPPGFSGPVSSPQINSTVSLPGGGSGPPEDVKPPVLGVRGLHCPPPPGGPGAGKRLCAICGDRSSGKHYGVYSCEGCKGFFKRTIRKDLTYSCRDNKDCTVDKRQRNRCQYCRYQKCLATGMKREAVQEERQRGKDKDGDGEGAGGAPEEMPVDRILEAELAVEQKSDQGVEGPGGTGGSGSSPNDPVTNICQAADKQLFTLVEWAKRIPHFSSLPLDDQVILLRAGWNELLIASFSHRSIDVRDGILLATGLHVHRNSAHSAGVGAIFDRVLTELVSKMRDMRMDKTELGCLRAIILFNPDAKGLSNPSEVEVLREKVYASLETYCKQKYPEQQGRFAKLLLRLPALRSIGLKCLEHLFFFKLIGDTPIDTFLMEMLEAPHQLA
inactive: erlotinib -0.025 | [1] 0.006 | [2] -0.038 | [3] -0.014 | [4] 0.051 | [6] -0.039 | [7] 0.011 | [8] -0.015 | ibrutinib 0.047 | [9] -0.037 | [11] 0.106 | [12] 0.026 | [13] -0.005 | [14] 0.011 | [16] -0.109

RNF181 (UniProt Q9P0P0)
UniProt Q9P0P0, sequence (Q9P0P0 whole entry, looked up): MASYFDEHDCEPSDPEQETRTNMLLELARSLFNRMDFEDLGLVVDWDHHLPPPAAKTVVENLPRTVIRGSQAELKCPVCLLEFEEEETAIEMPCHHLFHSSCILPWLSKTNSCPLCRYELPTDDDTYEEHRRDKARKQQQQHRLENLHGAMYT
inactive: erlotinib 0.031 | [1] 0.037 | [2] 0.016 | [3] 0.036 | [4] -0.001 | [5] 0.022 | [6] -0.058 | [7] 0.03 | [8] 0.099 | IRAK-1-4 Inhibitor I -0.014 | ibrutinib 0.043 | [9] -0.024 | ralimetinib -0.001 | [10] -0.006 | [11] -0.005 | [12] -0.056 | [13] 0.008 | [14] 0.03 | [15] 0 | [16] 0.013

RAD54L2 (UniProt Q9Y4B4)
inactive: erlotinib 0.186 | [1] -0.176 | [2] -0.103 | [3] -0.035 | [4] -0.135 | [6] 0.002 | [7] -0.046 | [8] 0.055 | ibrutinib -0.005 | [9] 0.23 | [11] -0.073 | [12] 0.131 | [13] -0.051 | [14] 0.031 | [16] 0.094

RBM23 isoform 2 (UniProt Q86U06)
UniProt Q86U06, sequence (Q86U06 whole entry, looked up): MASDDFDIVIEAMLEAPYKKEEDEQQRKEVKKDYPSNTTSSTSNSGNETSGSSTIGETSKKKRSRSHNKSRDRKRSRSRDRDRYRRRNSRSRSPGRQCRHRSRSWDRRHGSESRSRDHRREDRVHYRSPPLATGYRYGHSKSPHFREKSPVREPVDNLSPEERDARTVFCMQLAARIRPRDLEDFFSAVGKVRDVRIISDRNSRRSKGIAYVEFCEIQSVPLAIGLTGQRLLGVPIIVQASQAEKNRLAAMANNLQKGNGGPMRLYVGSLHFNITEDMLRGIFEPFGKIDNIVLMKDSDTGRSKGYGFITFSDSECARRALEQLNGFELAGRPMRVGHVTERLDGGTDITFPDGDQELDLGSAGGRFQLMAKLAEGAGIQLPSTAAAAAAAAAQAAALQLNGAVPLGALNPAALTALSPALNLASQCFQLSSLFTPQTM
inactive: erlotinib -0.056 | [1] 0.007 | [2] 0.012 | [3] -0.106 | [4] 0.148 | [5] -0.052 | [6] 0.001 | [7] -0.175 | [8] 0.091 | IRAK-1-4 Inhibitor I -0.004 | ibrutinib -0.125 | [9] -0.014 | ralimetinib 0.041 | [10] -0.096 | [11] 0.081 | [12] 0.151 | [13] -0.122 | [14] 0.112 | [15] -0.022 | [16] 0.05

RBM4 (UniProt Q9BWF3)
inactive: erlotinib -0.031 | [1] 0.059 | [2] -0.008 | [3] 0.009 | [4] 0.008 | [5] -0.065 | [6] -0.008 | [7] 0.001 | [8] 0 | IRAK-1-4 Inhibitor I -0.003 | ibrutinib 0.006 | [9] 0.021 | ralimetinib 0.008 | [10] -0.014 | [11] 0.023 | [12] 0.028 | [13] 0.005 | [14] -0.154 | [15] 0.025 | [16] -0.004

RECQL5 (UniProt O94762)
inactive: erlotinib 0.046 | [1] -0.093 | [2] 0.282 | [3] 0.083 | [4] 0.005 | [5] -0.002 | [6] 0.012 | [7] -0.062 | [8] 0.036 | IRAK-1-4 Inhibitor I 0.006 | ibrutinib 0.014 | [9] -0.335 | ralimetinib 0.035 | [10] -0.015 | [11] 0.055 | [12] 0.03 | [13] -0.066 | [14] -0.044 | [15] 0.035 | [16] -0.001

RNASEL (UniProt Q05823)
inactive: erlotinib 0.103 | [1] -0.025 | [2] -0.019 | [3] -0.01 | [4] 0.099 | [5] 0.009 | [6] -0.062 | [7] -0.031 | [8] 0.005 | IRAK-1-4 Inhibitor I 0.006 | ibrutinib -0.072 | [9] -0.033 | ralimetinib 0.037 | [10] -0.034 | [11] 0 | [12] -0.023 | [13] 0.001 | [14] 0.01 | [15] 0.013 | [16] 0.027

SDHC (UniProt Q99643)
UniProt Q99643, sequence (Q99643 whole entry, looked up): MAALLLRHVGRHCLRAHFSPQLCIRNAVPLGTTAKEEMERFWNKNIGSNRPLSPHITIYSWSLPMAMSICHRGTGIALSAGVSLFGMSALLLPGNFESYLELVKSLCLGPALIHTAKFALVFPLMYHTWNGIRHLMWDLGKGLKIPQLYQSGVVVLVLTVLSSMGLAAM
inactive: erlotinib 0.013 | [1] 0.002 | [2] 0.001 | [3] 0 | [4] -0.048 | [5] -0.01 | [6] 0.02 | [7] -0.02 | [8] -0.067 | IRAK-1-4 Inhibitor I 0.032 | ibrutinib 0.033 | [9] -0.012 | ralimetinib 0.064 | [10] -0.035 | [11] -0.05 | [12] -0.015 | [13] -0.013 | [14] -0.026 | [15] 0.023 | [16] 0.044

RFC5 (UniProt P40937)
inactive: erlotinib 0.02 | [1] 0.024 | [2] -0.025 | [3] 0.036 | [4] -0.012 | [5] 0.029 | [6] -0.074 | [7] 0.004 | [8] 0.023 | IRAK-1-4 Inhibitor I 0.019 | ibrutinib -0.038 | [9] -0.001 | ralimetinib 0.046 | [10] 0.02 | [11] 0.012 | [12] -0.002 | [13] -0.009 | [14] 0.014 | [15] 0.025 | [16] 0.018

RIOK2 (UniProt Q9BVS4)
inactive: erlotinib -0.018 | [1] -0.045 | [2] -0.015 | [3] 0.07 | [4] 0.038 | [5] 0.029 | [7] -0.01 | [8] -0.019 | IRAK-1-4 Inhibitor I -0.005 | ibrutinib -0.012 | ralimetinib 0.026 | [10] -0.014 | [11] -0.021 | [12] -0.018 | [13] -0.011 | [14] -0.016 | [15] 0.013 | [16] 0.052
active: [6] 0.395 | [9] 0.512

SASS6 (UniProt Q6UVJ0)
inactive: erlotinib 0.024 | [1] 0.016 | [2] 0.028 | [3] -0.019 | [4] -0.009 | [5] 0.015 | [6] -0.023 | [7] -0.012 | [8] 0 | IRAK-1-4 Inhibitor I -0.021 | ibrutinib -0.006 | [9] 0.023 | ralimetinib -0.006 | [10] -0.056 | [11] -0.017 | [12] 0.024 | [13] 0.007 | [14] 0.015 | [15] 0.001 | [16] -0.021

RPTOR (UniProt Q8N122)
UniProt Q8N122, sequence (Q8N122 whole entry, looked up): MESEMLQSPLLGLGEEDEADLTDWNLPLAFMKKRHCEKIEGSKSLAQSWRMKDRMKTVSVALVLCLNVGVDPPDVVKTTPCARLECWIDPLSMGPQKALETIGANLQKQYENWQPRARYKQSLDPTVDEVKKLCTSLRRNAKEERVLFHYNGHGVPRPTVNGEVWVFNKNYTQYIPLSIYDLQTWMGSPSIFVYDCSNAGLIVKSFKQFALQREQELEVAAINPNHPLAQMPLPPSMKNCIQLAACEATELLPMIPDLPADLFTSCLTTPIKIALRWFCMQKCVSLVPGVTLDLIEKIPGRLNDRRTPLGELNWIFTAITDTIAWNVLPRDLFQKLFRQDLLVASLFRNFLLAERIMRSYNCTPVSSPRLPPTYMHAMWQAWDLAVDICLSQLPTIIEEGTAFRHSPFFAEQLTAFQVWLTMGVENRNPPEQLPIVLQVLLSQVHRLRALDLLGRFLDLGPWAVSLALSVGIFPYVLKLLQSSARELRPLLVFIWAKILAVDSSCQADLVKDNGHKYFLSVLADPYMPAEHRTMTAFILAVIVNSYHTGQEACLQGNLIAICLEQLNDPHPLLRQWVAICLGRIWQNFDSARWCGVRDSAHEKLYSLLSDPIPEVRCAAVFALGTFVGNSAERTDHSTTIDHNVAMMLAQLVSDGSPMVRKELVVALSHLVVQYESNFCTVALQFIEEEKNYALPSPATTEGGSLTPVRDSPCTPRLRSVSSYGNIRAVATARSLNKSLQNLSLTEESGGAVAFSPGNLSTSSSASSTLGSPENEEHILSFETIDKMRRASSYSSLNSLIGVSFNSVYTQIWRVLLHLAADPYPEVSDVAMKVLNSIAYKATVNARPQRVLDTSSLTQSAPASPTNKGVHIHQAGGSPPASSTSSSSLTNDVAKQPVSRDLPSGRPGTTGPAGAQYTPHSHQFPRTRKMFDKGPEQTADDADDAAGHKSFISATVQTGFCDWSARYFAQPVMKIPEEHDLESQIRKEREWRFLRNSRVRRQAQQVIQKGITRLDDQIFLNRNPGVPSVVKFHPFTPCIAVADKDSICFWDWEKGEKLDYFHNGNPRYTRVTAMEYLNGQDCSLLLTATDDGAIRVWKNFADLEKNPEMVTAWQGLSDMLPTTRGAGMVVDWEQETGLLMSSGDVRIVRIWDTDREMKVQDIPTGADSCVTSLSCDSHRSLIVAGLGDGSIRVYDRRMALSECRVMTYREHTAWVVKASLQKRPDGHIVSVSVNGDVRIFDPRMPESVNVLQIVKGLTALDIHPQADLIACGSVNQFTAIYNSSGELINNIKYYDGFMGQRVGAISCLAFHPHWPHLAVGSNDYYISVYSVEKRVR
inactive: erlotinib 0.032 | [1] 0.002 | [2] 0.062 | [3] 0.013 | [4] 0.017 | [5] -0.002 | [6] -0.002 | [7] -0.036 | [8] -0.015 | IRAK-1-4 Inhibitor I 0.003 | ibrutinib -0.042 | [9] 0.008 | ralimetinib -0.001 | [10] -0.045 | [11] -0.012 | [12] 0.005 | [13] -0.039 | [14] 0.005 | [15] 0.038 | [16] 0.01

RAPGEF2, A0A2R8YGD3
inactive: erlotinib -0.009 | [1] 0.16 | [2] 0.038 | [3] 0.042 | [4] -0.083 | [5] -0.047 | [6] 0.053 | [7] 0.007 | [8] -0.085 | IRAK-1-4 Inhibitor I 0.007 | ibrutinib -0.059 | [9] 0.007 | ralimetinib 0.008 | [10] -0.037 | [11] 0.008 | [12] 0.054 | [13] -0.07 | [14] 0.025 | [15] -0.025 | [16] 0.023

RECQL4 (UniProt O94761)
UniProt O94761, sequence (O94761 whole entry, looked up): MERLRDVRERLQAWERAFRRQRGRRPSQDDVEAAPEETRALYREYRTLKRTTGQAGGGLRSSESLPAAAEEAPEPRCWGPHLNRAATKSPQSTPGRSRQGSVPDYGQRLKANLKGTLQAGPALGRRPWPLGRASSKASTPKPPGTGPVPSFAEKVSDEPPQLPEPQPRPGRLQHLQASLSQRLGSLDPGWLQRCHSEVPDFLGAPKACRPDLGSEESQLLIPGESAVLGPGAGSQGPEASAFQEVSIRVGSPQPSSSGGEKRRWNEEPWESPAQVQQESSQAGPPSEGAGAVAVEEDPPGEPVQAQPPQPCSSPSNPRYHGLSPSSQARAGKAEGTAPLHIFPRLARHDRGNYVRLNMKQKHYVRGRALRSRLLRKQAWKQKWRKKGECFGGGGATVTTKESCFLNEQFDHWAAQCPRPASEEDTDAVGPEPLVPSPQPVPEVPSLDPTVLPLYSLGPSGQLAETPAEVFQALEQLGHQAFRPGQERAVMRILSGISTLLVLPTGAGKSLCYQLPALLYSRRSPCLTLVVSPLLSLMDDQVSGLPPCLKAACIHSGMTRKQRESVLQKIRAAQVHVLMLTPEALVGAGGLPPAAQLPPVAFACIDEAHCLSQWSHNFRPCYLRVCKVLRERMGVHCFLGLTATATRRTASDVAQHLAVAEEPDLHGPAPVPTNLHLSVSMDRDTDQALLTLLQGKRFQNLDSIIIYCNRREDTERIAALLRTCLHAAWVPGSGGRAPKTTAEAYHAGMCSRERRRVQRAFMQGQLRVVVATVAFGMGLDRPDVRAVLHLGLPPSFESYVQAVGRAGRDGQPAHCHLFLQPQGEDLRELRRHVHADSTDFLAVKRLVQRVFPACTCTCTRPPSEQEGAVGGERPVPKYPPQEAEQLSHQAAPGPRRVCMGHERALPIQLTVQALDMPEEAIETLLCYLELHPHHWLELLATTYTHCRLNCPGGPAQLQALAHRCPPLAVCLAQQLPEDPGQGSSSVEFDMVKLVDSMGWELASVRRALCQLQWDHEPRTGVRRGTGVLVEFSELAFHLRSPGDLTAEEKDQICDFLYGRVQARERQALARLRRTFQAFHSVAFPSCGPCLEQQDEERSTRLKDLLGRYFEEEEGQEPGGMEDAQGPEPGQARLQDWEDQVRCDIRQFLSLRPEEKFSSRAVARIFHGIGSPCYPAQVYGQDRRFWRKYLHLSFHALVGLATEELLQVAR
inactive: erlotinib -0.041 | [1] 0.023 | [2] -0.025 | [3] 0.195 | [4] -0.081 | [5] 0.018 | [6] -0.039 | [7] -0.035 | [8] 0.013 | IRAK-1-4 Inhibitor I 0.015 | ibrutinib 0.016 | ralimetinib -0.034 | [10] -0.06 | [11] 0.039 | [12] -0.017 | [13] 0.076 | [14] 0 | [15] 0.044

— the supplement of paper PMC10849652
